# Results taken from ChEMBL document CHEMBL2218924, “A broad activity screen in support of a chemogenomic map for kinase signalling research and drug discovery” (Biochem J, 2013).
# Experiments:
# [1] = target: T1, Ephrin type-B receptor 1 (Homo sapiens) (UniProt P54762); settings: at 10 µM
# T1 sequence (whole entry): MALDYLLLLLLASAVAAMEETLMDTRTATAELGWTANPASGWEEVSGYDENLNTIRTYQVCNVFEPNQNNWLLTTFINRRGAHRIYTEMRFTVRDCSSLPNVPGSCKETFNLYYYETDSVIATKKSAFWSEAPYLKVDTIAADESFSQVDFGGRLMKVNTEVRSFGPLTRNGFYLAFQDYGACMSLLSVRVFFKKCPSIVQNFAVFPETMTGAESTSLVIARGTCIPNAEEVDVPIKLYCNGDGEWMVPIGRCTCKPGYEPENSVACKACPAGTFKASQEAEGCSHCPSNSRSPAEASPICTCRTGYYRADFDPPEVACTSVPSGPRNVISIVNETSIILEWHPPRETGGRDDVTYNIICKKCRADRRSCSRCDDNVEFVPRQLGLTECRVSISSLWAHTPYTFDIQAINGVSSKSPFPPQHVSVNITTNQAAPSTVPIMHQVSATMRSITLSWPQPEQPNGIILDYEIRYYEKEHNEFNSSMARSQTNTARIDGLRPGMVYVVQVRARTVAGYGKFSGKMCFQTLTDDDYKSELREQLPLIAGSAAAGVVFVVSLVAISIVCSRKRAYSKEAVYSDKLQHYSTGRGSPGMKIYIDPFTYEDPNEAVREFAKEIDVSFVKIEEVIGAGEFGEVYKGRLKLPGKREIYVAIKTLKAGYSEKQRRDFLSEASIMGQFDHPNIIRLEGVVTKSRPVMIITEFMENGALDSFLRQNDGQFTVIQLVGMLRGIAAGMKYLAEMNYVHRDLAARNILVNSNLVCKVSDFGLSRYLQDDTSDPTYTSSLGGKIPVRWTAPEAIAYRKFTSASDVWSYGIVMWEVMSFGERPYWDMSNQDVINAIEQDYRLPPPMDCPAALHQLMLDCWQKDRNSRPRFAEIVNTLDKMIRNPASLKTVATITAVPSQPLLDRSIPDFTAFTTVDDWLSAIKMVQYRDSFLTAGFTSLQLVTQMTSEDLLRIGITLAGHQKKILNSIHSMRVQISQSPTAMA
# [2] = target: T2, Ephrin type-B receptor 2 (Homo sapiens) (UniProt P29323); settings: at 1 µM
# T2 sequence (whole entry): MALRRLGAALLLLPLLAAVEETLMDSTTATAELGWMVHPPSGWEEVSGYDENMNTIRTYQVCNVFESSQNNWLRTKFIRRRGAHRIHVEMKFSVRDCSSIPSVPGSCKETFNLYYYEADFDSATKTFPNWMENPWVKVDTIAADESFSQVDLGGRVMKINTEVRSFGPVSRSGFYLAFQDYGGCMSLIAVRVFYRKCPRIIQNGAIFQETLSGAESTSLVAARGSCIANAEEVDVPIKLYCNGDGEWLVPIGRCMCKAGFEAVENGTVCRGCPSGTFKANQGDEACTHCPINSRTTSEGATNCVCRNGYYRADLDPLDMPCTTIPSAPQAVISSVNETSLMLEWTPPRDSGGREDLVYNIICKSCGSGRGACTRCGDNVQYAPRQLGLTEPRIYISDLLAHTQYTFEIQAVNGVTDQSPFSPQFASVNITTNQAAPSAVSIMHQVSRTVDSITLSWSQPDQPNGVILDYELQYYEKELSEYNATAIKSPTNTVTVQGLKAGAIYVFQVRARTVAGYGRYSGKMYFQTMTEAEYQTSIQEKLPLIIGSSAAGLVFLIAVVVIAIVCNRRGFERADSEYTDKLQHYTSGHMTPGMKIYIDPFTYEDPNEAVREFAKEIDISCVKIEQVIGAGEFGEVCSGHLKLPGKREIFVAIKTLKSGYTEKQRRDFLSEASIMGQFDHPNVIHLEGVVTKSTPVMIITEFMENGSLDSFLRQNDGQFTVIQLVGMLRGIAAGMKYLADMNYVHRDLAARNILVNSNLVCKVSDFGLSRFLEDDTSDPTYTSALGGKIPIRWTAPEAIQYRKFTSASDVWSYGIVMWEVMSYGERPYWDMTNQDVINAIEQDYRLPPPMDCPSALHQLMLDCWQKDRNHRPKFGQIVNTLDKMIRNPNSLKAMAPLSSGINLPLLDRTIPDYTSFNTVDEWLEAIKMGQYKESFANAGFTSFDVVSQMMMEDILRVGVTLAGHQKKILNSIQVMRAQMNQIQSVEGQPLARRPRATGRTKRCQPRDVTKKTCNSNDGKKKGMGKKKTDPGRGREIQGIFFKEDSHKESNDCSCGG
# [3] = target: T2, Ephrin type-B receptor 2 (Homo sapiens); settings: at 10 µM
# [4] = target: T3, Ephrin type-B receptor 3 (Homo sapiens) (UniProt P54753); settings: at 1 µM
# T3 sequence (whole entry): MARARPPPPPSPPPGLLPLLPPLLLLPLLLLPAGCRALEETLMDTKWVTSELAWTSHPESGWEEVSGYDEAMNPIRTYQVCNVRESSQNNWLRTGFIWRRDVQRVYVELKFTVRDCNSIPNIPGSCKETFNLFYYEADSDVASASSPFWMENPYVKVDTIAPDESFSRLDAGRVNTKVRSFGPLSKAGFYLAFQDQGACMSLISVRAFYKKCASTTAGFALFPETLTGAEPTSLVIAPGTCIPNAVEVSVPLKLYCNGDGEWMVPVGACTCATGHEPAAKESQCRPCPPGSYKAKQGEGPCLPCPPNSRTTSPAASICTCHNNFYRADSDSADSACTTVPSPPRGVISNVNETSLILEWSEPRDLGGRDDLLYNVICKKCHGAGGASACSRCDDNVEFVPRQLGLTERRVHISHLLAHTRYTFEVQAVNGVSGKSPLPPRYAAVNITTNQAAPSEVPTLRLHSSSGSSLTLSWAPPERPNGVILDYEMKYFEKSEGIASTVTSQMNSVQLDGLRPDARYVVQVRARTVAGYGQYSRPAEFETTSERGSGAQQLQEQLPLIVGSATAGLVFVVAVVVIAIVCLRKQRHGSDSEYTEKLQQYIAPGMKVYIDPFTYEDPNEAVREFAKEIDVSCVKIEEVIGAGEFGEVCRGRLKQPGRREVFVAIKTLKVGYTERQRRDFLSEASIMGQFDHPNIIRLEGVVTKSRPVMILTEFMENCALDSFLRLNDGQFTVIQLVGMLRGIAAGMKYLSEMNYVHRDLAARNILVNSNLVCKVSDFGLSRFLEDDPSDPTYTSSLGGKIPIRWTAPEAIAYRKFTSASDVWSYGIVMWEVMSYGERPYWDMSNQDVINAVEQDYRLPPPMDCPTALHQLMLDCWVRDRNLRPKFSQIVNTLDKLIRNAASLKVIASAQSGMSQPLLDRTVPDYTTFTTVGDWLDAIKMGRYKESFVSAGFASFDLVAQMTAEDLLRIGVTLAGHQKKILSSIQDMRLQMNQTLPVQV
# [5] = target: T3, Ephrin type-B receptor 3 (Homo sapiens); settings: at 10 µM
# [6] = target: T4, Ephrin type-B receptor 4 (Homo sapiens) (UniProt P54760); settings: at 1 µM
# T4 sequence (whole entry): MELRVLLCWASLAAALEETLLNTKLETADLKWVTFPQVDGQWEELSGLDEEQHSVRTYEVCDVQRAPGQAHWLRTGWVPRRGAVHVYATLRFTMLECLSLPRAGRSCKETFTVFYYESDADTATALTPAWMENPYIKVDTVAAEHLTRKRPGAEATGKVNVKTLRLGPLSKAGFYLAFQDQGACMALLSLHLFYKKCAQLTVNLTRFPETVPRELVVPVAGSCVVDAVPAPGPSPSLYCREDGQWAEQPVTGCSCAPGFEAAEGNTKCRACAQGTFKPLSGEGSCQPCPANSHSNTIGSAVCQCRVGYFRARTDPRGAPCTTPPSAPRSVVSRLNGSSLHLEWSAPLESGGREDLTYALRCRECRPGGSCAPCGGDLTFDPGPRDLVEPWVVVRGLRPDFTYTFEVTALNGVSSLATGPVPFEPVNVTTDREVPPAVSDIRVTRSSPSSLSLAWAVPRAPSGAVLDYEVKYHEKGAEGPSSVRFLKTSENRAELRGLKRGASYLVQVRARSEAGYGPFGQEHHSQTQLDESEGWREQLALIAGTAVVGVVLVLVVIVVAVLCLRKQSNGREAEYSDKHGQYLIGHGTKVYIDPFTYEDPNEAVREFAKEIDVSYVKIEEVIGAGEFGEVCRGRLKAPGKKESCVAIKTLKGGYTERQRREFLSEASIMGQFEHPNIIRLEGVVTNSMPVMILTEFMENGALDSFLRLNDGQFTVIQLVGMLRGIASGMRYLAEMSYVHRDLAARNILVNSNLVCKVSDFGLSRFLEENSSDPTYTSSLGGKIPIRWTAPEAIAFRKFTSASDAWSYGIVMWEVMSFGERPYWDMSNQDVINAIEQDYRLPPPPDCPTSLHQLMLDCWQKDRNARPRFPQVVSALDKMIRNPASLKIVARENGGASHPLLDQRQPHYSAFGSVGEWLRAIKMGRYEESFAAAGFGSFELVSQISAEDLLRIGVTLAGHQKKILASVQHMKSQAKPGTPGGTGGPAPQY
# [7] = target: T4, Ephrin type-B receptor 4 (Homo sapiens); settings: at 10 µM
# [8] = target: Receptor tyrosine-protein kinase erbB-4 (Homo sapiens) (UniProt Q15303); settings: at 1 µM
# Sequence of Receptor tyrosine-protein kinase erbB-4 (Homo sapiens) (Q15303 whole entry): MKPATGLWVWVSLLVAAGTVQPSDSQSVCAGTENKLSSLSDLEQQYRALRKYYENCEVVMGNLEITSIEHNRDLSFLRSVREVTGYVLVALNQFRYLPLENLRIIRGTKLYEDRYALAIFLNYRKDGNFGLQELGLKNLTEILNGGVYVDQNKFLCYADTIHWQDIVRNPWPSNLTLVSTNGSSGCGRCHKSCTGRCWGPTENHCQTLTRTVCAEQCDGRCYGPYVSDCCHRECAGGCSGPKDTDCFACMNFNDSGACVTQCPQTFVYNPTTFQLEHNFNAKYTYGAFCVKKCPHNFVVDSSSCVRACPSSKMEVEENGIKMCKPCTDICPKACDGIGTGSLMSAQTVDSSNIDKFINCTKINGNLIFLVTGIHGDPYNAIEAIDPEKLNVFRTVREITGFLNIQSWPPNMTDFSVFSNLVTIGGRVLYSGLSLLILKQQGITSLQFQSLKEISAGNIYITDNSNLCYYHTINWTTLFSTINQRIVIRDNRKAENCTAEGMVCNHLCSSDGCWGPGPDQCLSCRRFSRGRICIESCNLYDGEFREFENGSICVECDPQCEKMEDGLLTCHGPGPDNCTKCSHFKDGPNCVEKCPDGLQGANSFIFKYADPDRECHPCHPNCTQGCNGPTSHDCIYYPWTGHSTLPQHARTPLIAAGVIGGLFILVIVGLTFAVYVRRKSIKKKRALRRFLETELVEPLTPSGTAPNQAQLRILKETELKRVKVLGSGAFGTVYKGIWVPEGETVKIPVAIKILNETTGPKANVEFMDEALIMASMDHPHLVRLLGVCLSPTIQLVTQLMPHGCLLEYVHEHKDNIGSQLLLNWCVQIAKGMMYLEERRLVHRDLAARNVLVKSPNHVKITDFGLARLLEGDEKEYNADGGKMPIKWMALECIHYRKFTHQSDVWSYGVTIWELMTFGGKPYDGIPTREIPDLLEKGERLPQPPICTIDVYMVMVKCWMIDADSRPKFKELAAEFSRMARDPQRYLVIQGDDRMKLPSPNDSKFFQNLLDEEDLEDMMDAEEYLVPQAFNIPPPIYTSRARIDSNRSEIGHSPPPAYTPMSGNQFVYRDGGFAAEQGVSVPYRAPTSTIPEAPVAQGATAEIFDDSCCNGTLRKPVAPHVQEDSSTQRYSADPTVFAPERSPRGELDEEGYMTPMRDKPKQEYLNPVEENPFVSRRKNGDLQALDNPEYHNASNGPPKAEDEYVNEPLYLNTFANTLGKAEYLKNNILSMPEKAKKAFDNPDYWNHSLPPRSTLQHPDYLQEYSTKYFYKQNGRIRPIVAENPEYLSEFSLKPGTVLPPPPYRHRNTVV
# [9] = target: Receptor tyrosine-protein kinase erbB-4 (Homo sapiens) (UniProt Q15303); settings: at 10 µM
# [10] = target: Focal adhesion kinase 1 (Homo sapiens) (UniProt Q05397); settings: at 1 µM
# Sequence of Focal adhesion kinase 1 (Homo sapiens) (Q05397 2-1052 limits assumed): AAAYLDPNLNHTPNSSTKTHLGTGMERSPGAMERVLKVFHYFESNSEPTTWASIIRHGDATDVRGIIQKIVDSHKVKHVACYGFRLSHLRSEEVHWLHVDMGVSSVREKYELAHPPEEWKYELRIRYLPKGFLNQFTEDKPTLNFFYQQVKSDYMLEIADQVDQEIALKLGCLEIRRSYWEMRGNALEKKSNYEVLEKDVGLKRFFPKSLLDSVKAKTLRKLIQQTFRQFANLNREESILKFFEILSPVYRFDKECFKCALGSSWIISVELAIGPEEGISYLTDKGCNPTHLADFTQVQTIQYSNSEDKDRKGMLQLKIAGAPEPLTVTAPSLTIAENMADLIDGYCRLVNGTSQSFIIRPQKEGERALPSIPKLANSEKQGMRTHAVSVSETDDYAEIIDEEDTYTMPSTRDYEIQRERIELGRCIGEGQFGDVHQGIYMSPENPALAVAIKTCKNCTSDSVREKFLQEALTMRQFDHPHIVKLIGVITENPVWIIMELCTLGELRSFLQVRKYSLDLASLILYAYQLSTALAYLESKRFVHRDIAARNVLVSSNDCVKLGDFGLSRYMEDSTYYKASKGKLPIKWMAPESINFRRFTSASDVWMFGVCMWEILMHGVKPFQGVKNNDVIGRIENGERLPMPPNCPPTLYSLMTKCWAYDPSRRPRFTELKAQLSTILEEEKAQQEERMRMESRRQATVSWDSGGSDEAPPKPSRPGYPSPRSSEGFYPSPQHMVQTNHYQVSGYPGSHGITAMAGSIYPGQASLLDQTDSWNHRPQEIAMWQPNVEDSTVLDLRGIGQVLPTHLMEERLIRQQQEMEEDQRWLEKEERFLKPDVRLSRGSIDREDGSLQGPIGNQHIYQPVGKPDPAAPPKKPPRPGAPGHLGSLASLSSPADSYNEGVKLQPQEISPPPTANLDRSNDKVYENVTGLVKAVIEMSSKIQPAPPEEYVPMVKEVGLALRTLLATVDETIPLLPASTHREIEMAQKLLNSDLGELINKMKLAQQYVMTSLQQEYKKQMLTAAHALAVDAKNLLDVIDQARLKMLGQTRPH
compound,measurement,setting,value
NC(=O)c1ccc2[nH]c(-c3ccc(Oc4ccc(Cl)cc4)cc3)nc2c1,residual activity,[1],94%
same,residual activity,[2],110%
same,residual activity,[3],128%
same,residual activity,[4],102% (inactive)
same,residual activity,[5],94%
same,residual activity,[6],89%
same,residual activity,[7],93%
same,residual activity,[8],106%
same,residual activity,[9],126%
same,residual activity,[10],91%
